a7 integrin act: qHTS for Activators of Integrin-Mediated Alleviation for Muscular Dystrophy | hit rate 0.064% among 350,000 | Potency, µM (top dose mostly 38.3 µM), for inactives: at the highest dose activation, actives largely listed as activators | AID 624291, 2012 | alpha7betagal myoblasts, beta-gal FDG fluorescence, 48 h;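 further: 100% = response of the positive control SU9516; nearly all actives have a fitted effect of over 60% in size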
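Alpha7betagal+/- myoblasts (passage 13) were plated 16-24 hr, then exposed to compounds (1:260 dilution of DMSO stock) for 48 hours at 37C. After MPER lysis, β-galactosidase reporter activity was read as FDG fluorescence (ex 480/em 540) after 30 minutes.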
GLP1R inv ag: qHTS of GLP-1 Receptor Inverse Agonists (Inhibition Mode) | HEK293 GLP-1R CRE-luciferase, luminescence, 24 h; GLP-1R form is constitutively active | Potency, µM (series often up to 38.3 µM), inactives show at the highest dose activity change, negative = inhibition, actives largely listed as inhibitors | hit rate 1.6% among 410,000 | AID 624417, 2012; further: on the % scale 0 is the no-effect control and ±100 the full control effect; nearly all actives have a fitted effect of over 55% in size
Target sequence (P43220 whole entry, looked up): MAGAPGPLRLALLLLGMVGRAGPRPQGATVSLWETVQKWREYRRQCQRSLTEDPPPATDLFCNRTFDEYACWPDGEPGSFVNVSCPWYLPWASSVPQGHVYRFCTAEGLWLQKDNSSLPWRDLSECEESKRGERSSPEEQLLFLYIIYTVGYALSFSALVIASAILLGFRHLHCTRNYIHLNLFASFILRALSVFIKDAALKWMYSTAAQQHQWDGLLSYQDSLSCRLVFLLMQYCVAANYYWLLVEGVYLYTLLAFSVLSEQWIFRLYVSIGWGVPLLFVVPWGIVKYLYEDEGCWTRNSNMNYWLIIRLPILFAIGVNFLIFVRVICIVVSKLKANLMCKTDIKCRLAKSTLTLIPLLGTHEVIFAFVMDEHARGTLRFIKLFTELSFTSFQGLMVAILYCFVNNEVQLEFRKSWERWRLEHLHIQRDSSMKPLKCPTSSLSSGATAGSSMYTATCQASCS
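Inverse agonism was detected as reduced cAMP-driven luciferase luminescence after 24 h compound treatment. The cells were HEK293 clones expressing constitutively active human GLP-1R with the reporter. Reporter-only and GPR119 cell lines served as counterscreen controls.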
BRCA1 expr act: qHTS Assay to Identify Small Molecule Activators of BRCA1 Expression. MCF7-BRCA1-FFLuc reporter, luminescence, 48 h; response scale: scaled: vehicle 0%, 10 µM genistein 100%. Potency, µM (titrated, usually from 46.1 µM), inactives show at the top dose activation, most hits filed as activators. hit rate 1.1% among 380,000. AID 624202, 2012; further: nearly all actives have a fitted effect of over 80% in size
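48 h compound treatment of MCF7-BRCA1-FFLuc cells (phenol-red free MEM, 37 °C), then 15 min with luciferase substrate and luminescence imaging.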
GLP1R ag: qHTS of GLP-1 Receptor Agonists; HEK293 GLP-1R CRE-luciferase, luminescence, 4-6 h; cells express a hypersensitive GLP-1R form; Potency, µM (series often up to 45.6 µM), for inactives: top-dose activation, most hits filed as activators; hit rate 0.007% among 380,000; AID 624172, 2012; further: % of control where 0% means no effect
HEK293 tox: qHTS of GLP-1 Receptor Inverse Agonists: Cytotox Screen; HEK293 cAMP-luciferase reporter cells, luminescence, 24 h; Potency, µM (highest dose often 38.3 µM), for inactives: top-dose activity change, negative = inhibition, actives largely listed as inhibitors; hit rate 0.13% among 410,000;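 further: loss of luciferase light is scored as toxicity; on the % scale 0 is the no-effect control and ±100 the full control effect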
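Here, cytotoxicity is scored as loss of luminescence. The MLSMR collection was tested on cells seeded in medium containing 10% Nu serum, with a 24 hr compound exposure preceded by 12 hours of culture.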
* marks the source's active call; other numbers are inactive results; ! = not active in a repeat. Hits are enriched below; roughly 2.7% of the tested compounds scored in any of these assays. The call rests on the fitted dose curve; in most records, active means well fitted curve in the direction sought with a large enough effect; inconclusive means small, poorly fitted or top-dose-only effect, or another doubt; inactive means no such curve, though single readings can be large; an effect the other way counts as inactive or inconclusive. Potency means the concentration at half of the fitted maximal effect.

Results for CC(C)(C)c1ccc(OCCCCCCN2CCNCC2)cc1 ?
a7 integrin act: -78.1%; GLP1R inv ag: 3.98µM*; BRCA1 expr act: -79.1%; GLP1R ag: 6.3%; HEK293 tox: inconclusive

Results for CC1CCCCN1c1cc2c(cc1F)c(=O)c(S(=O)(=O)c1ccccc1)cn2Cc1ccccc1 (configuration not stated) ?
GLP1R inv ag: 4.6%; HEK293 tox: 1.7%

What do the screens show for `COc1ccc(CNC(=O)Cn2ccc3cc(S(=O)(=O)N4CCCCC4)ccc32)c(OC)c1`?
GLP1R inv ag: -25.7%; HEK293 tox: -9.0%

How did CCCn1c2ccc(C)cc2c2nnc(SCCN3CCCCC3)nc21 do in these assays?
a7 integrin act: -60.4%; GLP1R inv ag: 7.08µM*!; BRCA1 expr act: -13.7%; GLP1R ag: 15.1%; HEK293 tox: -13.5%

What do the screens show for `Cc1cc(C)c2c(CCl)cc(=O)oc2c1`?
a7 integrin act: 0.0%; GLP1R inv ag: inconclusive; BRCA1 expr act: -54.9%; GLP1R ag: 17.1%; HEK293 tox: -4.7%

How did CCC(=O)Nc1cccc(-c2cc3ccccc3oc2=O)c1 do in these assays?
a7 integrin act: -12.8%; GLP1R inv ag: 3.4%; BRCA1 expr act: 10µM*; GLP1R ag: 14.7%; HEK293 tox: 7.1%

How did CN(C)c1ccc(C=NN2CCCCCC2)cc1 do in these assays?
a7 integrin act: -11.7%; GLP1R inv ag: 18.5%; BRCA1 expr act: 7.94µM*; GLP1R ag: 19.1%; HEK293 tox: -2.8%

Results for Cc1cc(C)cc(NC(=O)N2CCC(CN3CCCCCC3)CC2)c1 ?
GLP1R inv ag: -6.2%; HEK293 tox: 2.1%

Results for O=C(CCN1CCN(c2ccccc2)CC1)Nc1cccc(Br)c1 ?
a7 integrin act: -6.0%; GLP1R inv ag: 11.2µM*; BRCA1 expr act: -6.7%; GLP1R ag: -0.2%; HEK293 tox: 14.5%

How did O=S(=O)(c1ccc(Cl)c(Cl)c1)c1snnc1-c1ccccc1 do in these assays?
a7 integrin act: -60.9%; GLP1R inv ag: 7.08µM*; BRCA1 expr act: -91.3%; GLP1R ag: -4.6%; HEK293 tox: inconclusive

How did O=C(CSc1nnc(-c2ccccc2)c(-c2ccccc2)n1)NCCc1ccccc1 do in these assays?
GLP1R inv ag: 7.3%; HEK293 tox: 5.5%

How did O=C(NCCc1cccs1)C(c1ccccc1)c1ccccc1 do in these assays?
a7 integrin act: 7.5%; GLP1R inv ag: inconclusive; BRCA1 expr act: -9.9%; GLP1R ag: 5.1%; HEK293 tox: -21.8%

Results for COc1ccc2[nH]c(=O)c(-c3nnn(-c4ccccc4)n3)cc2c1 ?
a7 integrin act: -2.0%; GLP1R inv ag: 31.8%; BRCA1 expr act: inconclusive; GLP1R ag: -5.4%; HEK293 tox: -20.8%

Results for Cc1ccc(C)c(S(=O)(=O)/N=C2\C=C(NS(=O)(=O)c3ccccc3)C(=O)c3ccccc32)c1 ?
a7 integrin act: 10.1%; GLP1R inv ag: 5.9%; BRCA1 expr act: -50.4%; GLP1R ag: -2.2%; HEK293 tox: -26.2%

How did CC1CCc2c(C(=O)NCC3CCCO3)csc2C1 (configuration not stated) do in these assays?
a7 integrin act: -35.3%; GLP1R inv ag: 8.3%; BRCA1 expr act: 11.2µM*; GLP1R ag: 0.0%; HEK293 tox: -1.1%

How did COc1ccc(C(=O)CC(=O)c2ccccc2O)cc1 do in these assays?
a7 integrin act: 0.3%; GLP1R inv ag: inconclusive; BRCA1 expr act: inconclusive; GLP1R ag: 8.1%; HEK293 tox: 299.2%

What do the screens show for `Cc1ccc(-c2cc(C(=O)Nc3cc(C)ccc3O)no2)cc1`?
a7 integrin act: -25.1%; GLP1R inv ag: 1.7%; BRCA1 expr act: 1.12µM*; GLP1R ag: 16.8%; HEK293 tox: 1.7%

Results for Fc1ccc(CNc2ccc(N3CCN(Cc4ccccc4)CC3)cc2)cc1 ?
a7 integrin act: -34.1%; GLP1R inv ag: 4.47µM*; BRCA1 expr act: -0.8%; GLP1R ag: -1.9%; HEK293 tox: -15.4%

Source: PubChem BioAssay
